Calls of active or inactive are those of the source.
What was measured:
[1] = test system: Wnt5a (protein binding on small-molecule microarray); experiment: Wnt5a binders on small-molecule microarray, primary screen, biophysical, 635/667 nm fluorescence (AID 1142); details: 635 nm fluorescence, higher = more signal;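 further: fluorescence read at 667 nm with signal to noise per printed feature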
[2] = cell viability in Huh7 cells, primary screen, cytotoxicity control for HCV replication inhibitor project, CellTiter-Glo luminescence, basal, 48 h (AID 1143); details: Huh7 HCV replicon, higher = more signal, called active from +8 up or from −8 down;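 further: Huh7 hepatoma cells carrying a hepatitis C replication reporter with no stimulus; test concentration not given here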
[3] = CREB reporter modulators without forskolin, primary screen, cell-based, PC12, CRE-LacZ reporter, unstimulated (AID 1145); details: no forskolin, luminescence, 4.5 h, higher = more signal, called active from +8 up or from −8 down
[4] = CREB reporter modulators under forskolin, primary screen, cell-based, PC12, CRE-LacZ reporter, forskolin-stimulated (AID 1146); details: luminescence, 4.5 h, higher = more signal, called active from +8 up or from −8 down;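 further: PC12 cells with 6xCRE LacZ reporter stimulated by forskolin 10 µM; beta-galactosidase reporter signal reflecting CREB driven transcription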
[5] = biological target: Streptavidin (Streptomyces avidinii) (UniProt P22629); experiment: streptavidin binders on small-molecule microarray, primary screen, artefact control for SMM compound annotation, biophysical, 635/667 nm fluorescence (AID 1147); details: streptavidin binding, higher = more signal;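 further: signal reflects streptavidin binding to arrayed compounds as a control protein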
Sequence of Streptavidin (Streptomyces avidinii) (P22629 whole entry, looked up): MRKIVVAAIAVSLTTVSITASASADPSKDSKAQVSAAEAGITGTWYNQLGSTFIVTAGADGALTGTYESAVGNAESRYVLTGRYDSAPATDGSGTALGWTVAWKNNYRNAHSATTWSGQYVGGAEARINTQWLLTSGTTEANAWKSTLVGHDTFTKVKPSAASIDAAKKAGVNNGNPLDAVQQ

[6] = small-molecule binders of probe aInhba, primary screen, biochemical, small-molecule microarray, 635/667 nm fluorescence (AID 1148); details: higher = more signal;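 further: score merges 667nm spot fluorescence with signal-to-noise for antibody binding to printed compounds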
Torsin-1A (Homo sapiens) [7] = biological target: Torsin-1A (Homo sapiens) (UniProt O14656); experiment: torsin A binders from cell lysate, primary screen, small-molecule microarray, wild-type, 635/667 nm (AID 1149); details: COS7 hTOR1A-WT lysate, 635 nm fluorescence, higher = more signal
Sequence of Torsin-1A (Homo sapiens) (O14656 whole entry, looked up): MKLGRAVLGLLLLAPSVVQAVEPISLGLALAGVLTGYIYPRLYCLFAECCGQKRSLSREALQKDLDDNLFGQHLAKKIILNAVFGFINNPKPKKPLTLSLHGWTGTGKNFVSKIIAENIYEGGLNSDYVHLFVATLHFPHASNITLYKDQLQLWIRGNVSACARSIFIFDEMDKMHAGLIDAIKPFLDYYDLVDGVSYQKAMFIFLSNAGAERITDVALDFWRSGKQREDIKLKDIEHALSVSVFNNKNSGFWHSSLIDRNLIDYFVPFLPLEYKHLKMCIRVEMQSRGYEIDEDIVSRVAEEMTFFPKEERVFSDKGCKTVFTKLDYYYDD

Torsin-1A (Homo sapiens) [8] = biological target: Torsin-1A (Homo sapiens) (UniProt O14656); experiment: small-molecule binders of mutant TOR1A in lysate, primary screen, cell lysate, small-molecule microarray, COS7 lysate, 635/667 nm fluorescence (AID 1150); details: COS7 hTOR1A mutant lysate, 635 nm fluorescence, higher = more signal;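 further: score pools 667 nm emission and signal to noise measuring lysate protein binding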
[9] = test system: Sonic hedgehog protein (Shh); experiment: small-molecule binders of Shh protein, primary screen, biochemical, small-molecule microarray, 635/667 nm fluorescence (AID 1151); details: small-molecule microarray binding, 635 nm fluorescence; higher = more signal;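 further: Shh protein binding to compounds spotted on small-molecule microarray slides; score combines spot fluorescence intensity with signal-to-noise across triplicate slides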
[10] = E. coli DRC41 culture turbidity changes, primary screen, E. coli filamentation inducer project, strain DRC41, OD650, 48 h (AID 1152);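 further: E. coli MC1000 strain DRC41 lacking acrAB efflux pump and sulA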; details: E. coli DRC41 (acrAB sulA), higher = more signal, called active from +8 up or from −8 down
[11] = small-molecule binders of probe aLefty1, primary screen, biochemical, small-molecule microarray, 635/667 nm fluorescence (AID 1153); details: higher = more signal;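 further: score merges spot fluorescence with signal-to-noise ratio from the scanned slide images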
[12] = PSAC antagonists in infected red cells, primary screen, cell-based, P. falciparum Indochina, OD700, 1 h (AID 1154); details: P. falciparum Indochina infected RBC osmotic lysis, higher = more signal, called active from +8 up or from −8 down
[13] = PSAC antagonists in infected red cells, primary screen, cell-based, P. falciparum Indochina, OD700, 2 h (AID 1155);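 further: lysis reports solute entry through the parasite surface anion channel PSAC; channel blockers reduce lysis of infected cells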; details: P. falciparum Indochina infected erythrocytes, osmotic lysis OD700; higher = more signal, called active from +8 up or from −8 down
[14] = osmotic lysis modulators in infected erythrocytes, primary screen, PSAC antagonist project, cell-based, P. falciparum Indochina, OD700, 3 h (AID 1156); details: higher = more signal, called active from +8 up or from −8 down
[15] = PSAC antagonists in infected red cells, primary screen, cell-based, P. falciparum Indochina, OD700, 18 h (AID 1157); details: P. falciparum Indochina infected erythrocytes, osmotic lysis OD700, 18 h; higher = more signal, called active from +8 up or from −8 down
[16] = modulators of S6 phosphorylation in cells, primary screen, cell-based, A549, cytoblot, luminescence, serum-stimulated (AID 1158); details: A549 phospho-S6 cytoblot, 5 h, higher = more signal;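 further: serum-stimulated A549 lung adenocarcinoma cells; signal is phosphorylated S6 detected by cytoblot immunostaining with HRP secondary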
[17] = biological target: NADPH oxidase 2 (Homo sapiens) (UniProt P04839); experiment: NOX2-dependent H2O2 signal modulators, primary screen, NOX inhibitor project, cell-based, HEK293-NOX2, PMA-stimulated, Amplex Red fluorescence (AID 1159); details: 45 min, higher = more signal, called active from +8 up or from −8 down; further: test concentration not given here
Sequence of NADPH oxidase 2 (Homo sapiens) (P04839 whole entry, looked up): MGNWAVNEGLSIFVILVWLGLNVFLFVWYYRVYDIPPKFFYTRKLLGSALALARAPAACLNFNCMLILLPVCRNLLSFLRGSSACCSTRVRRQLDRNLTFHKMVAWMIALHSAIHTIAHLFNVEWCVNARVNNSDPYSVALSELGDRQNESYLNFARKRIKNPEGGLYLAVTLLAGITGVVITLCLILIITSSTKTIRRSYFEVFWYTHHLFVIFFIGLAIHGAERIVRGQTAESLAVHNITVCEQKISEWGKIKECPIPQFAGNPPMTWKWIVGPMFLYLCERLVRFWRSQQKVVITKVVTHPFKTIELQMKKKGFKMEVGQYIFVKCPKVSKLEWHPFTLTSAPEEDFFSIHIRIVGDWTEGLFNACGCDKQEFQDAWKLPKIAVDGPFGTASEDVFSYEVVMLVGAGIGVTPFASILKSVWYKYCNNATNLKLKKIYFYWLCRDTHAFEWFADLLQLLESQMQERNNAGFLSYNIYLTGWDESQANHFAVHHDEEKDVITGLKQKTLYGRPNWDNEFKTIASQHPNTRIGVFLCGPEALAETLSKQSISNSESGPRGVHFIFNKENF

[18] = biological target: NADPH oxidase 4 (Homo sapiens) (UniProt Q9NPH5); experiment: NOX4-dependent H2O2 signal modulators, primary screen, NOX inhibitor project, cell-based, HEK293-NOX4, tetracycline-induced, Amplex Red fluorescence (AID 1160); details: 45 min, higher = more signal, called active from +8 up or from −8 down
Sequence of NADPH oxidase 4 (Homo sapiens) (Q9NPH5 whole entry, looked up): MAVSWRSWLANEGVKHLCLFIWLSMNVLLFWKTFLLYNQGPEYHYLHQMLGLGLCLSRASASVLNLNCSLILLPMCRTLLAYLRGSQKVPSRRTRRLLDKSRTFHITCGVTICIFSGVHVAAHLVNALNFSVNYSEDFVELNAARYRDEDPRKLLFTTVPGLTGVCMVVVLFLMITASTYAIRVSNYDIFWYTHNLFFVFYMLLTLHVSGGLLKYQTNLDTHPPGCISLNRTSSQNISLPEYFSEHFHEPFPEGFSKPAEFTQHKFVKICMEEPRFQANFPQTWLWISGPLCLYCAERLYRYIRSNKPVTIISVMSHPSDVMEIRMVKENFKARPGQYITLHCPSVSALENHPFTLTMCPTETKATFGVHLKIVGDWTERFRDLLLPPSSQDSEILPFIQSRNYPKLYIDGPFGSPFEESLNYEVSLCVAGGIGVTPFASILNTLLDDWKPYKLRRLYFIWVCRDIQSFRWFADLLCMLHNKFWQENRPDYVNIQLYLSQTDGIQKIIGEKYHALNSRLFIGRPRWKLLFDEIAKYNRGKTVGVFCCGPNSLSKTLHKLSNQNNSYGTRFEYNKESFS

[19] = biological target: NADPH oxidase 5 (Homo sapiens) (UniProt Q96PH1); experiment: NOX5-dependent H2O2 signal modulators, primary screen, NOX inhibitor project, cell-based, HEK293-NOX5, Amplex Red fluorescence (AID 1161); details: HEK293-NOX5, ionomycin, 45 min, higher = more signal
Sequence of NADPH oxidase 5 (Homo sapiens) (Q96PH1 whole entry, looked up): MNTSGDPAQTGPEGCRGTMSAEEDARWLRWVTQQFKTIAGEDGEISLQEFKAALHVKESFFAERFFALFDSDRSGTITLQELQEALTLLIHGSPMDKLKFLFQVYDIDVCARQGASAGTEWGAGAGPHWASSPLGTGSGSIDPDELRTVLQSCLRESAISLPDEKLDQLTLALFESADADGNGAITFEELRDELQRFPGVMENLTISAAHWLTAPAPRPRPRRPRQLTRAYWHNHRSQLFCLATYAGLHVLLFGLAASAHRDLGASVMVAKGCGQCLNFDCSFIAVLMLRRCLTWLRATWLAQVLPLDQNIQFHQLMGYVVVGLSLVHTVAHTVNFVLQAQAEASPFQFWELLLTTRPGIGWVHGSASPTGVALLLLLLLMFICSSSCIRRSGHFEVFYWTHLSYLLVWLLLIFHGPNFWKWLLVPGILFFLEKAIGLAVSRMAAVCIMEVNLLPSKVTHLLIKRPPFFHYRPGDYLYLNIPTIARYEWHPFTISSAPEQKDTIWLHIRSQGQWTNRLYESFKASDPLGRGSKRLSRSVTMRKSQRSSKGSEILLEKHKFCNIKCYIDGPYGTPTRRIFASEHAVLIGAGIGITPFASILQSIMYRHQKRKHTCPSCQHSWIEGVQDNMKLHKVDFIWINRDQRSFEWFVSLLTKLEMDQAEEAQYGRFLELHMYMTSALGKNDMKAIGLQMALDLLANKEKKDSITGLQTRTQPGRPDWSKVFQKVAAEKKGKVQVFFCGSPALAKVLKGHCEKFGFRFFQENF

[20] = A549 cell viability effects, profiling panel, calcein-AM fluorescence, 48 h, basal (AID 1162); details: higher = more signal; further: test concentration not given here

| SMILES | composite z-score [1] | z-score [2] | z-score [3] | z-score [4] | composite z-score [5] | composite z-score [6] | composite z-score (Torsin-1A (Homo sapiens) [7]) | composite z-score (Torsin-1A (Homo sapiens) [8]) | composite z-score [9] | z-score [10] | composite z-score [11] | z-score [12] | z-score [13] | z-score [14] | z-score [15] | z-score [16] | z-score [17] | z-score [18] | z-score [19] | z-score [20] |
| --- | --- | --- | --- | --- | --- | --- | --- | --- | --- | --- | --- | --- | --- | --- | --- | --- | --- | --- | --- | --- |
| C=C(COC)C(=O)CC[C@H](OC(=O)c1cccnc1)c1cccc(OCCO)c1 | 1 | -0.365 (inactive) | 6.86 (inactive) | 0.309 (inactive) | -0.347 | 0.345 | 2.35 | 0.0556 | 2.06 | 1.05 (inactive) | 0.75 | 10.4 (active) | 1.47 (inactive) | 0.934 (inactive) | 0.577 (inactive) | -0.597 | 0.936 (inactive) | 0.743 (inactive) | -1.3 | 0.18 |
| C=CCNC(=O)[C@H]1[C@@H]2C(=O)O[C@@H](c3ccccc3)[C@@H](c3ccccc3)N2[C@@H](c2ccccc2OCCO)[C@]12C(=O)N(C(=O)OCCOC)c1ccc(C#CCCO)cc12 | 0.641 | -3.68 (inactive) | 0.472 (inactive) | 3.22 (inactive) | 0.876 | 0.561 | 1.02 | 0.546 | 0.861 | 1.4 (inactive) | 1.12 | 2.84 (inactive) | 1.32 (inactive) | -0.383 (inactive) | 0.875 (inactive) | 0.0195 | 1.74 (inactive) | 1.42 (inactive) | 1.01 | 0.822 |
| C#CCOc1ccc(C[C@H]2C(=O)O[C@H](Cc3ccccc3)[C@H](/C=C/C3CC3)N2CC#C)cc1 | -0.245 | -2.48 (inactive) | -0.414 (inactive) | 0.741 (inactive) | -0.0298 | -0.183 | 0.498 | 0.212 | 0.145 | 2.04 (inactive) | -0.279 | 0.57 (inactive) | -0.251 (inactive) | -0.372 (inactive) | -0.383 (inactive) | 0.242 | -0.21 (inactive) | 0.764 (inactive) | -1.52 | -0.743 |
| CC(C)(C)OC(=O)CC[C@@]12N=C(c3ccc(OCCCO)cc3)O[C@@H]1c1ccccc1N(Cc1ccccc1)C2=O | 0.215 | -4.37 (inactive) | 1.6 (inactive) | -1.25 (inactive) | -0.0873 | 0.222 | 0.488 | 0.516 | 0.657 | 0.94 (inactive) | 0.659 | 28.5 (active) | 29 (active) | 3.86 (inactive) | 2.24 (inactive) | 0.497 | 1.56 (inactive) | -0.266 (inactive) | -1.38 | -0.236 |
| CC(C)C[C@@H]1NC(=O)[C@H]2C[C@@H](C(=O)NCCCC[N+](C)(C)C)[C@@H](c3cccc(OCCO)c3)N2C1=O | 0.223 | -1.01 (inactive) | -0.26 (inactive) | -1.21 (inactive) | -0.429 | -0.1 | 2.05 | 0.629 | 2.03 | 0.512 (inactive) | -0.243 | 2.25 (inactive) | -1.73 (inactive) | -2.51 (inactive) | -2.05 (inactive) | 0.251 | -1.8 (inactive) | -0.815 (inactive) | -1.49 | 1.01 |
| NCCCCCNC(=O)[C@H]1C[C@H]2C(=O)NCC(=O)N2[C@H]1c1ccc(O)cc1 | 0.518 | -0.108 (inactive) | 0.679 (inactive) | 0.407 (inactive) | 1.72 | -0.0419 | 1.69 | 0.376 | 2 | 1.01 (inactive) | -0.147 | 0.365 (inactive) | 0.113 (inactive) | -1.79 (inactive) | 0.252 (inactive) | -0.565 | 0.653 (inactive) | -1.24 (inactive) | 0.566 | -0.0704 |
| O=C(NCC(F)(F)F)[C@@H]1c2ccccc2C(=O)N(C2Cc3ccccc3C2)[C@H]1c1ccc(CO)cc1 | -0.034 | -1.11 (inactive) | -0.295 (inactive) | -1.15 (inactive) | -1.25 | 0.106 | -0.0578 | 0.224 | -0.875 | 2.43 (inactive) | 0.0588 | 3.55 (inactive) | -0.483 (inactive) | 1.8 (inactive) | -0.683 (inactive) | 1.14 | 0.207 (inactive) | 1.23 (inactive) | -1.23 | 2.25 |
| C=CCC1(CC=C)C[C@H]2CO[C@H](c3ccc(OC)cc3)N2C1=O | -0.125 | -0.15 (inactive) | 1.73 (inactive) | -0.473 (inactive) | -0.147 | -0.105 | 0.483 | 0.862 | 0.707 | 2.03 (inactive) | -0.0654 | -0.214 (inactive) | 0.573 (inactive) | -0.123 (inactive) | 0.503 (inactive) | 0.0446 | 0.992 (inactive) | 0.181 (inactive) | -0.0682 | 1.12 |
| [N-]=[N+]=NCc1ccccc1C[C@@]1(C(=O)NCc2ccccc2)N=C(c2ccc(OCCCO)cc2)O[C@@H]1c1ccccc1 | 0.238 | -5.27 (inactive) | 0.596 (inactive) | -0.942 (inactive) | 0.229 | -0.025 | 0.0526 | 1.48 | -0.353 | 1.75 (inactive) | 0.277 | 21 (active) | 5.58 (inactive) | 1.81 (inactive) | -0.217 (inactive) | 0.969 | 1.2 (inactive) | 0.964 (inactive) | 0.0832 | -2.22 |
